Data on 51 compounds can be found in ChEMBL document CHEMBL3988442, “University of Dundee, Small-Polar-MMV Screening Library” (2021).

SMILES strings stand for the structures. Screen size: about 48,000 compounds; about 13,000 (27%) showed an effect of 50% or more. The list shows a part of the results.

The assay deals with Wolbachia pipientis. Briefly: Anti-Wolbachia Cell-Based Screen. It counts as functional. Also noted: scale not given: in the data most compounds retested in dose-response had high values. The conditions noted are these: 5 µM.
`CCn1nc(C)c2nnn(CC(=O)Nc3c(C)cccc3C)c(=O)c21`: the “Percent Effect” value is given as 15.34%. `Cc1cnn(CC2CN(Cc3nc4ccccc4o3)CCO2)c1` (stereo unspecified): the “Percent Effect” value is listed as 139.9%. Take `Cc1ncc(C(=O)N2CC(C(=O)N3CCOCC3)C2)c(C)n1`: the “Percent Effect” value is 106.6%. The value for `COCCCNC(=O)c1cn(C(C)C)cc2c(=O)[nH]nc1-2` was 104.5%; that for `COC1(CNS(=O)(=O)c2ccccc2Br)CCSC1` (stereo unspecified) was -11.32%; that for `O=C(c1ccccn1)N1C[C@@H]2CC[C@H](C1)N(C(=O)CCC1CCCC1)C2` was -23.02%. As to `CNC(=O)C1CCCCN1C(=O)c1csc(-c2ccccc2)n1` (stereo unspecified), the “Percent Effect” value was determined as -0.9781%. With `CCCc1n[nH]c(C2CN(C(=O)c3cc(C4CC4)on3)CCO2)n1` (stereo unspecified), the “Percent Effect” value was 114.4%. For `Cl.Cl.OC(CN1CCN(Cc2ccc(F)c(F)c2)CC1)C1CC1` (stereo unspecified), the “Percent Effect” value is recorded as -1.298%. As to `c1cc(-c2nccn2CCc2nc3c(s2)CCC3)ccn1`, the “Percent Effect” value is given as 7.441%. For `Cc1ccccc1Oc1ncccc1CNC(=O)Cn1cccnc1=O`, the “Percent Effect” value is listed as -3.943%. With `CC(C)n1cc(CN2CCCN(C(=O)C3CCCN3C)CC2)cn1` (stereo unspecified) the figure was 115.6%. As to `CC(C)Cc1ncc2c(n1)CN(c1cc(N3CCCC3)nc(N)n1)C2`, the “Percent Effect” value was -10.3%.

For the compound `O=C(NC1CCN(c2ccccc2Br)C1)c1c[nH]nn1` (stereo unspecified), the “Percent Effect” value was determined as 111.1%. The value for `CSc1nc(N)cc(N2C[C@@H]3CC[C@H](C2)N(CC2CC2)C3=O)n1` was 1.257%; that for `CC(C)(C)OC(=O)NCC1CCN(C(=O)c2ccccc2O)C1` (stereo unspecified) was -1.633%; that for `Cc1cccc(CNCc2c(C(C)C)nn(C)c2N2CCOCC2)n1` was -7.798%.

For `O=C(c1ccc[nH]1)N1CC2(CCN(c3ncccn3)C2)C1`, the “Percent Effect” value turned out to be -13.43%. With `c1nc(N2CCCC2Cn2cncn2)c2ccsc2n1` (stereo unspecified), the “Percent Effect” value is -0.0676%. Consider `CCn1cnnc1CCNC(=O)c1ccc(Br)cc1F`, for which the “Percent Effect” value was -14.54%. In the case of `CN(CCc1cn[nH]c1)C(=O)C(c1ccc(F)cc1)N(C)C` (stereo unspecified), the “Percent Effect” value is -6.005%. With `COCc1nc(CNC(=O)C(C)n2ccnc2C(C)C)no1` (stereo unspecified) the figure was -16.22%; with `Cc1cncc(C2CCCN2CCO)n1` (stereo unspecified), 153.6%. With `OCC1CCN(Cc2cc3c(cc2Br)OCCO3)CC1`, the “Percent Effect” value is -6.909%. Regarding `c1cnnc(N2CCCC(NCc3nc(C4CC4)no3)C2)c1` (stereo unspecified), the “Percent Effect” value was 9.898%.

`CCCc1cc(=O)[nH]c2nnc(SCC(C)=O)n12`: the “Percent Effect” value was 15.46%. On to `Cc1cccc(-c2nccn2-c2cccc(CC(=O)O)c2)n1`, for which the “Percent Effect” value is recorded as -5.138%. The value for `C[C@@H]1CN(C(=O)Cc2ccsc2)C[C@]12CCN(CCN(C)C)C2=O` was 171.4%; that for `Cc1cc(C)n(-c2cncc(N3CCN(C(=O)C(C)C)CC3)n2)n1` was -1.845%; that for `Cc1ccc(C(=O)N2CCCC(N(C)C(=O)OC(C)(C)C)C2)o1` (stereo unspecified) was 9.731%. In the case of `CC(=O)N1CCCC(c2nc(N(C)C)ncc2-c2ccccc2)C1` (stereo unspecified), the “Percent Effect” value worked out at 94.88%. Turning to `CCNc1cc2c(nn1)CCN(C(=O)C(C)c1c(C)noc1C)C2` (stereo unspecified), the “Percent Effect” value is on record as 124.9%.

As to `CN(C)C(=O)c1cc2c(nc1NCC1CC1)CCNCC2`, the “Percent Effect” value is 103.6%. Turning to `C[C@H]1CN(c2ccccn2)C[C@@]12CCN(Cc1cccnc1)C2=O.O=C(O)C(F)(F)F.O=C(O)C(F)(F)F`, the “Percent Effect” value is 111.4%. On to `CNC(=O)CC1CCN(C(=O)Nc2ccc(-c3cc[nH]n3)cc2)CC1`, for which the “Percent Effect” value came to 6.092%. In the case of `COCC(=O)N(Cc1cccnc1)CC1CCN(C2CCCC2)CC1`, the “Percent Effect” value came out at -6.321%. `CC(=O)N1CCOCC2(C1)CN(S(C)(=O)=O)CCO2` (stereo unspecified): the “Percent Effect” value came out at -9.255%.

For `Cc1ccc(C(=O)NCCC2CCN(C)CC2)cc1N(C)S(C)(=O)=O`, the “Percent Effect” value was -13.52%.

Take `CCN(CC)c1ccc(NC(=O)N2CCc3sccc3C2)cn1`: the “Percent Effect” value amounted to -4.731%. For `Cn1cnnc1-c1cncc(NCc2ccccc2Br)c1`, the “Percent Effect” value is 9.077%. Take `CC(=O)c1ccc(NC(=O)NC(C)c2ccc3c(c2)CC(=O)N3)cc1` (stereo unspecified): the “Percent Effect” value is given as 0.8032%. With `O=C1CC(c2cccc(O)c2)c2sc(C(=O)O)c(-c3ccccc3)c2N1` (stereo unspecified), the “Percent Effect” value is 10.05%.

Take `CCn1c(C)nnc1CN(C)C1CCN(Cc2sc(C)nc2C)C1` (stereo unspecified): the “Percent Effect” value is on record as 1.106%.

As for `CCOc1ncccc1CN1Cc2ncccc2C1=O`, the “Percent Effect” value is 24.49%. As for `CC(C)N(C)CCCNC(=O)c1cnn(C(C)C)c1C(F)(F)F`, the “Percent Effect” value is listed as 7.835%. Regarding `Cc1nnc(CN2CCC(Oc3ccc(C)c(C)c3)CC2)o1`, the “Percent Effect” value amounted to -18.16%. In the case of `CC(=O)N1CCCN(C(=O)NCCCNS(C)(=O)=O)CC1`, the “Percent Effect” value is reported as -1.689%. The value for `CN(CC(=O)N1CCCC1Cn1cccn1)c1cnccn1` (stereo unspecified) was -3.712%; that for `COc1ccccc1-c1csc(-c2cccc(C(=O)O)c2)n1` was 1.276%; that for `CN(Cc1nccn1C)c1nccc(N2CCCC(O)C2)n1` (stereo unspecified) was 5.071%. The value for `NC(=O)CSc1ccccc1NCc1nc(C2CC2)no1` was -3.279%.
